Bioassay records deposited in PubChem by National Center for Advancing Translational Sciences (NCATS).
HP1b binding inh = HTS for Inhibitors of HP1-beta Chromodomain Interactions with Methylated Histone Tails. Chromobox protein homolog 1 (Homo sapiens), P83916. AlphaScreen HP1-beta / biotin-H3K9me3 peptide binding. Potency, µM (titrated, usually from 114 µM), for inactives: top-dose activity change, negative = inhibition, hits mostly inhibitors. actives 0.56% (n = 390,000). AID 540317, 2011; further: nearly all actives have a fitted effect of over 70% in size
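HP1-beta protein (50 nM final) preincubated 30 min at room temperature with biotinylated H3(1-18)K9me3 peptide (50 nM) in PBS pH 7.4, 0.01% Tween-20, then compound added for 30 min. AlphaScreen streptavidin donor/nickel chelate acceptor beads (10 ug/mL final), 30 min dark, luminescence read.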
PLK1 PBD block = qHTS for Inhibitors of PLK1-PDB (polo-like kinase 1 - polo-box domain): Primary Screen | Potency, µM, without a hit: max response, negative = inhibition, usual class: inhibitors | Plk1 PBD binding of FITC phosphopeptide, fluorescence polarization | actives 2.8% (n = 360,000) | Serine/threonine-protein kinase PLK1 (Homo sapiens), P53350; further: series mostly up to about 57 µM; on the % scale 0 is the no-effect control and ±100 the full control effect; nearly all actives have a fitted effect of over 65% in size
G9a block = qHTS Assay for Inhibitors of Histone Lysine Methyltransferase G9a; Potency, µM (series often up to 102 µM), inactives show at the highest dose activity, negative = inhibition, most hits filed as inhibitors; G9a H3K9 monomethylation, AlphaScreen, 2 h; actives 8.8% (n = 350,000); Histone-lysine N-methyltransferase EHMT2 (Homo sapiens), Q96KQ7; further: on the % scale 0 is the no-effect control and ±100 the full control effect; nearly all actives have a fitted effect of over 75% in size
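G9a (20 nM) was preincubated 15 min with compound, then reacted 2 h at room temperature with 500 nM biotin-H3K9 peptide and 20 µM SAM. Monomethyl-H3K9 detected by AlphaScreen using anti-H3K9me1 antibody.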
BAZ2B inh = qHTS Assay for Inhibitors of BAZ2B. AlphaScreen BAZ2B-H3K14Ac peptide displacement. Potency, µM (series often up to 114 µM), for inactives: at the highest dose activity change, negative = inhibition, hits mostly inhibitors. AID 504333, 2011. actives 4.4% (n = 360,000); further: on the % scale 0 is the no-effect control and ±100 the full control effect; nearly all actives have a fitted effect of over 60% in size
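BAZ2B 50 nM plus b-H3(5-23)K14Ac 50 nM, PBS pH 7.4/0.01% Tween-20, 30 min RT; compound added (max 110 uM), 30 min RT; streptavidin donor/Ni-chelate acceptor beads 10 ug/mL final, 20 min dark; AlphaScreen read.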
Sfp PPTase inh = qHTS Assay for Inhibitors of Bacillus subtilis Sfp phosphopantetheinyl transferase (PPTase); Biochemical Sfp PPTase activity, qHTS; Potency, µM, for inactives: largest response in the series, negative = inhibition, usual class: inhibitors; actives 3.5% (n = 310,000);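 further: the enzyme is Sfp with the accession as filed and its product quenches rhodamine fluorescence; 0% = enzyme reaction without inhibitor and -100% = no enzyme wells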
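Fluorescence-quenching assay: 15 nM Sfp-PPTase preincubated 15 min at room temperature with compound, then 5 uM rhodamine-CoA and 12.5 uM BHQ-2-labelled YbbR peptide added. Fluorescence (ex 525/em 598 nm) read at start and after 30 min; difference gives rate.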
JMJD2A Tudor inh = qHTS Assay for Inhibitors of JMJD2A-Tudor Domain; AID 504339, 2011; Lysine-specific demethylase 4A (Homo sapiens), O75164; actives 4.4% (n = 390,000); AlphaScreen JMJD2A-Tudor / H3K4me3 peptide binding; Potency, µM (series often up to 114 µM), for inactives: at the top dose activity change, negative = inhibition, usual class: inhibitors; further: on the % scale 0 is the no-effect control and ±100 the full control effect; nearly all actives have a fitted effect of over 50% in size
Target sequence (O75164 whole entry, looked up, the tested form may be a part): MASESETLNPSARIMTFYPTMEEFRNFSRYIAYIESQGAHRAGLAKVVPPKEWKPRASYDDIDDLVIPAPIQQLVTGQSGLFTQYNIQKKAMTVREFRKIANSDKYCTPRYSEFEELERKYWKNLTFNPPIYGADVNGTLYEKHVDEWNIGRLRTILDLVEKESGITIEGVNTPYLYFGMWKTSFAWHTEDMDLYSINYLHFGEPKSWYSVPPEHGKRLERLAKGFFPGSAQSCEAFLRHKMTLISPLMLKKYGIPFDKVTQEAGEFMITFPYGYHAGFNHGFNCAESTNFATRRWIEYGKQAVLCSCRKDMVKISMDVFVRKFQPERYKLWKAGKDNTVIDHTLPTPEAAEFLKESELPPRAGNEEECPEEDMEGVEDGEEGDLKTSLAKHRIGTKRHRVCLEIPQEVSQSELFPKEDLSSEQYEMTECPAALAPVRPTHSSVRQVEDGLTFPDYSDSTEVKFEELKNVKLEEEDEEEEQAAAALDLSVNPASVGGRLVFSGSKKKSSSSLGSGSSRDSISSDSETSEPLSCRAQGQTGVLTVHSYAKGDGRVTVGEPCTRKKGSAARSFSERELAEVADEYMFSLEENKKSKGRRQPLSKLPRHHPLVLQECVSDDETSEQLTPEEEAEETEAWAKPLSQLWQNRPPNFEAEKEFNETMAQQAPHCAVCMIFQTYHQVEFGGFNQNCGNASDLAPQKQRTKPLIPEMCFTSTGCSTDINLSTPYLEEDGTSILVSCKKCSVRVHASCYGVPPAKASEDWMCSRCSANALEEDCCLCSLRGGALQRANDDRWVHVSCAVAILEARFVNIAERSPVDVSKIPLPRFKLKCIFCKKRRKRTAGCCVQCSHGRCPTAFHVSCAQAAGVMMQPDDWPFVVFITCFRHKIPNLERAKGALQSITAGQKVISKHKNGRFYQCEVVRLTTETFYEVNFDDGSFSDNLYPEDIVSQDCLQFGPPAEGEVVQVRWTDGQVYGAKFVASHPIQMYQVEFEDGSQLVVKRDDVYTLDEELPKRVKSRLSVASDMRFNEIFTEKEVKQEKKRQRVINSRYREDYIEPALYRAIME
* marks the source's active call; other numbers are inactive results; ? = inconclusive; . = no result shown; [ ] = another dose, or the depositor's remark. In the library only some 12% were active in any assay of this set; here they are far more common. The call rests on the fitted dose curve; in most records, active means well fitted curve in the direction sought with a large enough effect; inconclusive means small, poorly fitted or top-dose-only effect, or another doubt; inactive means no such curve, though single readings can be large; an effect the other way counts as inactive or inconclusive. Potency means the concentration at half of the fitted maximal effect.

SMILES | HP1b binding inh | PLK1 PBD block | G9a block | BAZ2B inh | Sfp PPTase inh | JMJD2A Tudor inh
Nc1ccc2nc(CCCO)[nH]c2c1 | 34% | 3% | 28µM* | 50µM* | 4% | -10%
O=C(O)c1cc(Cl)c2ccccc2c1O | 38% | -30% | -4%[59 µM] | -4% | -2% | 13%
CNc1sc(C(=O)c2ccccc2F)c(N)c1-c1nc2ccccc2s1 | ? | -1% | ? | 40µM* | -30% | 50µM*
CCC(CC)c1nnc(NC(=O)c2cccnc2SC)s1 | 24% | -5% | 4% | -6% | 14% | -15%
CC(C)CN1C(=O)/C(=C/c2c(N3CCc4ccccc4C3)nc3ccccn3c2=O)SC1=S | . | . | 35µM* | -38% | 4% | .
CC1CCCN(c2nc(NCc3ccco3)nc(N)c2[N+](=O)[O-])C1 (stereo unspecified) | ? | 2% | ? | 50µM* | -7% | ?
COc1cc(NC(=O)C2CCN(S(=O)(=O)c3c(C)noc3/C=C/c3cccs3)CC2)cc(OC)c1 | 12% | . | -8%[59 µM] | . | . | -16%
COc1cc(NC2=Nc3cccc4cccc2c34)cc(OC)c1OC | ? | 0% | 50µM* | 50µM* | -2% | ?
Cc1cc(C)cc(-n2cccc2/C=C2/C(=N)N3C(=NC2=O)SN=C3S(C)(=O)=O)c1 | -19% | -12% | ? | 56µM* | ? | ?
CCOc1cc(N2CCOCC2)c(OCC)cc1NS(=O)(=O)c1cc(NC(C)=O)ccc1OC | 12% | -17% | 45µM* | 71µM* | -2% | -33%
COc1cccc(CNC(=O)CCn2ccc3cc(S(=O)(=O)N4CCC(C)CC4)ccc32)c1 | 36% | -27% | 18% | 14% | 9% | -17%
O=C(CCCCCN1C(=O)c2ccccc2C1=O)Nc1ccc(C(=O)O)cc1 | 30% | -7% | 8% | -8% | 3% | -6%
O=C(CSc1ccsc1[N+](=O)[O-])N1CCN(c2ccc(Cl)cc2)CC1 | -16% | ? | 50µM* | ? | -4% | ?
Cn1c(C(=O)N2CCN(C(=O)c3ccco3)CC2)cc2c(=O)n3ccccc3nc21 | 32% | -8% | ? | 10% | 20µM* | -21%
COc1ccc(NC(=O)c2sc3nc(C)c(C(=O)Nc4ccc(C)cc4C)c(-c4cccs4)c3c2N)cc1 | 21% | . | -42%[59 µM] | -1% | . | -7%
COc1cccc(CN(C)C(=O)c2ccccc2SCC(=O)N2CCCC2)c1 | 26% | -3% | -33% | -2% | . | -1%
CCCNC(=O)NC1CCCc2ccccc21 (stereo unspecified) | 17% | -9% | 2% | -13% | 18% | -19%
COc1ccc(CNc2ncncc2-c2ccc(N(C)C)cc2)c(OC)c1 | . | . | -1%[0.501 µM] | . | 79µM* | .
O=C(O)C1Sc2[nH]c(=O)sc2C2c3ccc(O)cc3OC(=O)C12 (stereo unspecified) | ? | 30µM* | 40µM* | -38% | ? | -30%
O=c1c([N+](=O)[O-])c(O)c2ccccc2n1Cc1ccccc1 | 18% | -13% | 28µM* | -17% | ? | -28%
Cc1ccc(C=Nc2ccc(N(C)C)cc2)o1 | ? | -2% | 1.3µM* | . | ? | 45µM*
Cn1c(=O)n(C)c2cc(N3CCCCC3)c(NC(=O)c3ccccc3)cc21 | 14% | -3% | 19% | 50µM* | 0% | -12%
CNC(=O)[C@H]1O[C@H](n2cnc3c(NCc4cccc(I)c4)ncnc32)[C@@H](O)[C@@H]1O | . | . | . | . | -7% | .
CC1C(=O)OC2CC34C5CC(C(C)(C)C)C36C(OC(=O)C6O)OC4(C(=O)O5)C21O (stereo unspecified) | . | . | . | . | 2% | .
COc1ccc(CNC(=O)c2ccc(N3CCOCC3)c([N+](=O)[O-])c2)cc1 | 27% | 6% | -11% | -25% | 11% | -17%
SMILES | HP1b binding inh | PLK1 PBD block | G9a block | BAZ2B inh | Sfp PPTase inh | JMJD2A Tudor inh
CCc1cc2c(cc3c(=O)n(CC(=O)NCCc4ccccc4)ncn32)s1 | 3% | . | -5%[59 µM] | 1% | . | -21%
COc1cc(/C=C2/NC(=O)N(Cc3ccccc3F)C2=O)cc(OC)c1O | 33% | -4% | 35µM* | 1% | -14% | -20%
COc1cccc(CN2CCN(Cc3cccc(Oc4ccccc4)c3)CC2)c1OC | ? | -10% | 4µM* | 18µM* | 79µM* | 7.1µM*
Cc1c(NS(=O)(=O)c2cccc(C(=O)O)c2)c(=O)n(-c2ccccc2)n1C | 71% | 6% | -3%[59 µM] | -12% | 7% | 9%
CCCCn1c(SCC(=O)NC2CC2)nc2cc(C(=O)OC)ccc2c1=O | . | -4% | . | . | . | .
COC(=O)c1nc(NC(=O)c2ccc(Br)cc2)n[nH]1 | 64% | 24µM* | -46%[59 µM] | -1% | 9% | -4%
COc1ccc(N2CCN(C3CCCN(Cc4ccc(F)cc4)C3)CC2)cc1 (stereo unspecified) | -16% | -7% | ? | ? | 4% | -32%
CCCCCCC(=O)N(O)C1CC(=O)N(Cc2ccccc2)C1=O (stereo unspecified) | 16% | -8% | 2.5µM* | 2% | 50µM* | ?
O=C1c2cc(O)cc(O)c2OC[C@@H]1c1ccc(O)c(O)c1 | . | . | . | . | -11% | .
CN(C)C(=C(C#N)C#N)N1CCN(c2ccc(Cl)c(Cl)c2)CC1 | 22% | 1% | 18% | 0% | -3% | -17%
O=S(=O)(c1ccccc1)c1nc(-c2cccs2)oc1NCC1CCCO1 (stereo unspecified) | 24% | -12% | 32µM* | -5% | 56µM* | ?
